Test results published in PubChem BioAssay (NCI).
“And” between values parts separate entries of the source, which are not always exact repeats. Equal entries are not always repeated. The panel holds about 79,000 compounds, 15% with a hit somewhere; the sample as a whole holds those more often. The source holds several records for some structures; these can differ, active in one and inactive in another. The source made the active and inactive calls. No stated cut-off is given here; in the data, active means growth inhibition above about 70%; inactive means the rest.

Tests used:
[1] = NCI Yeast Anticancer Drug Screen. Data for the wt1 strain (AID 149);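 further: 0% = growth of vehicle-treated wt1 cultures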; conditions: S. cerevisiae wt1 strain (SPY 50644) growth inhibition, stronger effect = higher value
In short: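 wt1 yeast, compound-treated; % growth inhibition vs vehicle control.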

[2] = NCI Yeast Anticancer Drug Screen. Data for the rad50EPP+ strain (AID 151);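 further: 0% = growth of vehicle-treated control cultures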; conditions: S. cerevisiae rad50 mutant strain, stronger effect = higher value
In short: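 Measured: growth inhibition of rad50EPP+ yeast. Reference: vehicle-treated controls. Screen uses strains with defined genetic alterations in DNA damage repair or cell cycle control.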

[3] = NCI Yeast Anticancer Drug Screen. Data for the mgt1 strain (AID 153); conditions: S. cerevisiae mgt1 mutant growth inhibition, stronger effect = higher value
In short: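 Compounds were applied to mgt1 mutant yeast, and growth was then compared against vehicle-treated control cultures to give percent inhibition.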

[4] = NCI Yeast Anticancer Drug Screen. Data for the rad50 strain (AID 155);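 further: 0% = growth of vehicle-only cultures of the same strain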; conditions: S. cerevisiae rad50 strain growth inhibition, stronger effect = higher value
In short: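 Genetically altered yeast (DNA repair pathway); compound treatment; growth inhibition vs vehicle ctrl.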

[5] = NCI Yeast Anticancer Drug Screen. Data for the mec2-1 strain (AID 157); conditions: S. cerevisiae mec2-1 strain, stronger effect = higher value
In short: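 Compounds were applied to mec2-1 yeast cells. Their growth was then compared with that of vehicle-treated cultures to give growth inhibition.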

[6] = NCI Yeast Anticancer Drug Screen. Data for the rad14 strain (AID 159);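 further: 0% = growth of vehicle-treated control cultures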; conditions: S. cerevisiae rad14 strain growth inhibition, stronger effect = higher value
In short: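 Test compounds were applied to a repair-deficient yeast strain. Its growth was then compared with that of cultures given vehicle alone, and inhibition was expressed relative to those controls.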

[7] = NCI Yeast Anticancer Drug Screen. Data for the sgs1 mgt1 strain (AID 161);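 further: 0% = growth of cultures given vehicle only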; conditions: S. cerevisiae sgs1 mgt1 strain, stronger effect = higher value
In short: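 This yeast growth screen uses a strain with defined DNA-repair lesions; compound-treated growth is compared with vehicle-treated growth.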

[8] = NCI Yeast Anticancer Drug Screen. Data for the CLN2oe strain (AID 163);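 further: 0% = growth of vehicle-only control cultures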; conditions: S. cerevisiae CLN2oe strain, stronger effect = higher value
In short: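 Cells of an engineered yeast line with disturbed cell-cycle regulation are treated with compound. Inhibition of growth is then calculated relative to the vehicle-treated reference.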

[9] = NCI Yeast Anticancer Drug Screen. Data for the bub3 strain (AID 167); conditions: S. cerevisiae bub3 mutant strain, stronger effect = higher value
In short: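 Yeast carrying a defined mutation is treated with each compound, and growth is compared with that of vehicle-exposed cells to give inhibition.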

[10] = NCI Yeast Anticancer Drug Screen. Data for the wt2 strain (AID 169);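 further: 0% = growth of vehicle-treated yeast cultures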; conditions: S. cerevisiae wt2 strain growth inhibition, stronger effect = higher value
In short: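 Growth of compound-treated yeast is measured and expressed as inhibition relative to vehicle-only controls.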

[11] = NCI Yeast Anticancer Drug Screen. Data for the mlh1 strain (AID 171);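 further: 0% = growth of vehicle-treated control cultures of the same strain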; conditions: S. cerevisiae mlh1 strain growth inhibition, stronger effect = higher value
In short: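 Test agents were incubated with yeast bearing a defined DNA damage repair or cell cycle control alteration; values are growth inhibition normalised to vehicle-treated cultures.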

[12] = NCI Yeast Anticancer Drug Screen. Data for the sgs1 strain (AID 173);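 further: 0% = growth of vehicle-only control cultures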; conditions: S. cerevisiae sgs1 mutant, stronger effect = higher value
In short: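 Strain with an altered DNA repair or cell cycle pathway exposed to compound. Growth then measured. Value = inhibition versus vehicle control.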

[13] = NCI Yeast Anticancer Drug Screen. Data for the rad18 strain (AID 177); conditions: S. cerevisiae rad18 mutant growth inhibition, stronger effect = higher value
In short: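 DNA-repair-defective yeast; compound treatment; growth inhibition scored against vehicle.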

[14] = NCI Yeast Anticancer Drug Screen. Data for the cln2 rad14 strain (AID 165);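 further: 0% = growth equal to vehicle treated cultures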; conditions: S. cerevisiae cln2 rad14 strain, stronger effect = higher value
In short: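 Strain: cln2 rad14 yeast, altered in cell cycle control and DNA damage repair. Read-out: growth inhibition vs vehicle.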

[15] = NCI Yeast Anticancer Drug Screen. Data for the mlh1 rad18 strain (AID 175); conditions: S. cerevisiae mlh1 rad18 strain growth inhibition, stronger effect = higher value
In short: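 A repair-deficient yeast strain is exposed to test compound, and growth is scored relative to vehicle-treated controls.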

[16] = at 5.0 µM (retest, dose inferred, filed as 0.5)
[17] = at 50.0 µM (retest, dose inferred, filed as 5.0)

Measured: growth inhibition

Cc1cnc(/C=N\NC(N)=S)c2cccc(N)c12
48.4% (inactive) and 75.1% (active): [9]; at 50.0 µM
active: [1]; at 100.0 µM 90% | [3]; at 100.0 µM 84% | [4]; [17] 80% and 71% | [4]; at 100.0 µM 83% | [5]; at 33.0 µM 82% | [5]; [17] 87% and 86% | [5]; at 100.0 µM 94% | [6]; at 100.0 µM 91% | [9]; at 100.0 µM 80% | [10]; at 100.0 µM 91% | [11]; at 100.0 µM 87% | [12]; at 100.0 µM 94% | [13]; at 100.0 µM 85%
74% (active) and 60% (inactive): [5]; at 50.0 µM
83% (active) and 30% (inactive): [7]; [17]
87% (active) and -11% (inactive): [9]; [17]
inactive: [1]; at 1.2 µM -63% | [1]; at 3.7 µM -49% | [1]; at 11.0 µM -36% | [1]; at 33.0 µM 58% | [2]; at 1.2 µM -68% | [2]; at 3.7 µM -57% | [2]; at 11.0 µM -45% | [2]; at 33.0 µM -38% | [2]; at 100.0 µM -4% | [3]; at 1.2 µM -78% | [3]; at 3.7 µM -69% | [3]; at 11.0 µM -12% | [3]; at 33.0 µM 43% | [4]; at 1.2 µM -81% | [4]; at 3.7 µM -43% | [4]; [16] 13% and 15% | [4]; at 11.0 µM -69% | [4]; at 33.0 µM 28% | [4]; at 50.0 µM 62.3% and 60% | [5]; at 1.2 µM -19% | [5]; at 3.7 µM -48% | [5]; [16] 7% and 21% | [5]; at 11.0 µM 13% | [6]; at 1.2 µM -92% | [6]; at 3.7 µM -75% | [6]; at 11.0 µM -35% | [6]; at 33.0 µM 45% | [7]; [16] 16% and 8% | [7]; at 50.0 µM 61.1% and 63% | [8]; at 1.2 µM -16% | [8]; at 3.7 µM -39% | [8]; at 11.0 µM -29% | [8]; at 33.0 µM 30% | [8]; at 100.0 µM 63% | [9]; at 1.2 µM -69% | [9]; at 3.7 µM -60% | [9]; [16] 15% and 9% | [9]; at 11.0 µM -50% | [9]; at 33.0 µM 25% | [10]; at 1.2 µM -73% | [10]; at 3.7 µM -48% | [10]; at 11.0 µM 5% | [10]; at 33.0 µM 56% | [11]; at 1.2 µM -75% | [11]; at 3.7 µM -79% | [11]; at 11.0 µM -43% | [11]; at 33.0 µM 27% | [12]; at 1.2 µM -39% | [12]; at 3.7 µM -42% | [12]; at 11.0 µM -13% | [12]; at 33.0 µM 49% | [13]; at 1.2 µM -144% | [13]; at 3.7 µM -115% | [13]; at 11.0 µM -88% | [13]; at 33.0 µM 25%

O=C1c2ccccc2C2CCC1c1ccccc12 (stereo not given)
inactive: [1]; at 1.2 µM -12% | [1]; at 3.7 µM -14% | [1]; at 11.0 µM -13% | [1]; at 33.0 µM -6% | [2]; at 1.2 µM 1% | [2]; at 3.7 µM -4% | [2]; at 11.0 µM -2% | [2]; at 33.0 µM 50% | [2]; at 100.0 µM 68% | [3]; at 1.2 µM -12% | [3]; at 3.7 µM 6% | [3]; at 11.0 µM 5% | [3]; at 33.0 µM 17% | [4]; at 1.2 µM -19% | [4]; at 3.7 µM -5% | [4]; [16] 0% | [4]; at 11.0 µM 3% | [4]; at 33.0 µM 20% | [4]; [17] -29% | [4]; at 50.0 µM 62.9% | [5]; at 1.2 µM -24% | [5]; at 3.7 µM -14% | [5]; [16] -6% | [5]; at 11.0 µM 3% | [5]; at 33.0 µM 12% | [5]; [17] -19% | [5]; at 50.0 µM -6.1% | [6]; at 1.2 µM -25% | [6]; at 3.7 µM -24% | [6]; at 11.0 µM -17% | [6]; at 33.0 µM -6% | [7]; [16] -15% | [7]; [17] -7% | [7]; at 50.0 µM 9.45% | [14]; [16] -19% | [14]; [17] 13% | [14]; at 50.0 µM 18.3% | [9]; at 1.2 µM -22% | [9]; at 3.7 µM -30% | [9]; [16] -32% | [9]; at 11.0 µM -33% | [9]; at 33.0 µM 33% | [9]; at 50.0 µM 7.05% | [10]; at 1.2 µM -1% | [10]; at 3.7 µM -11% | [10]; at 11.0 µM 4% | [10]; at 33.0 µM 0% | [12]; at 1.2 µM -12% | [12]; at 3.7 µM -18% | [12]; at 11.0 µM -18% | [12]; at 33.0 µM 18% | [15]; [16] -45% | [15]; [17] 26% | [15]; at 50.0 µM 10.6% | [13]; at 1.2 µM -40% | [13]; at 3.7 µM -30% | [13]; at 11.0 µM -38% | [13]; at 33.0 µM -26%
active: [1]; at 100.0 µM 97% | [3]; at 100.0 µM 97% | [4]; at 100.0 µM 94% | [5]; at 100.0 µM 98% | [6]; at 100.0 µM 97% | [9]; [17] 89% | [9]; at 100.0 µM 97% | [10]; at 100.0 µM 97% | [12]; at 100.0 µM 96% | [13]; at 100.0 µM 96%

S=C1NC2=C(CSC/C2=C\c2ccc(Cl)cc2)C(c2ccc(Cl)cc2)N1 (stereo not given)
inactive: [1]; at 1.2 µM 8% | [1]; at 3.7 µM 19% | [1]; at 11.0 µM 24% | [1]; at 33.0 µM 61% | [2]; at 1.2 µM -3% | [2]; at 3.7 µM 12% | [2]; at 11.0 µM 12% | [2]; at 33.0 µM 16% | [2]; at 100.0 µM 9% | [3]; at 1.2 µM 29% | [3]; at 3.7 µM 31% | [3]; at 11.0 µM 44% | [4]; at 1.2 µM 20% | [4]; at 3.7 µM 42% | [4]; [16] -9% | [4]; at 11.0 µM 56% | [5]; at 1.2 µM 0% | [5]; at 3.7 µM -1% | [5]; [16] 5% | [5]; at 11.0 µM 24% | [5]; at 33.0 µM 61% | [6]; at 1.2 µM 11% | [6]; at 3.7 µM 26% | [6]; at 11.0 µM 38% | [7]; [16] 6% | [8]; at 1.2 µM -14% | [8]; at 3.7 µM 14% | [8]; at 11.0 µM 28% | [8]; at 33.0 µM 44% | [14]; [16] 11% | [9]; at 1.2 µM -39% | [9]; at 3.7 µM -7% | [9]; [16] -7% | [9]; at 11.0 µM 16% | [9]; at 33.0 µM 56% | [10]; at 1.2 µM 25% | [10]; at 3.7 µM 31% | [10]; at 11.0 µM 39% | [10]; at 33.0 µM 68% | [11]; at 1.2 µM 3% | [11]; at 3.7 µM 26% | [11]; at 11.0 µM 46% | [12]; at 1.2 µM 42% | [12]; at 3.7 µM 45% | [12]; at 11.0 µM 66% | [13]; at 1.2 µM 15% | [13]; at 3.7 µM 25% | [13]; at 11.0 µM 28% | [13]; at 33.0 µM 63%
active: [1]; at 100.0 µM 76% | [3]; at 33.0 µM 72% | [3]; at 100.0 µM 82% | [4]; at 33.0 µM 74% | [4]; [17] 94% | [4]; at 50.0 µM 92.9% | [4]; at 100.0 µM 71% | [5]; [17] 95% | [5]; at 50.0 µM 83.7% | [5]; at 100.0 µM 77% | [6]; at 33.0 µM 71% | [6]; at 100.0 µM 74% | [7]; [17] 92% | [7]; at 50.0 µM 96.5% | [8]; at 100.0 µM 71% | [14]; [17] 92% | [14]; at 50.0 µM 95.2% | [9]; [17] 96% | [9]; at 50.0 µM 94.8% | [9]; at 100.0 µM 77% | [10]; at 100.0 µM 83% | [11]; at 33.0 µM 72% | [11]; at 100.0 µM 75% | [12]; at 33.0 µM 84% | [12]; at 100.0 µM 87% | [13]; at 100.0 µM 73%
